Source: PubChem BioAssay
TsaE inh – displaces an ADP probe from E. coli YjeE (TsaE); purified YjeE enzyme, qHTS inhibition assay; Potency, µM; hit rate 0.05% among 71,000; AID 605
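Purified YjeE (10 uM) with BODIPY Texas Red-labeled ADP probe (2 uM); compounds pin-transferred, 15 min at room temperature. Binding inhibition read as decreased fluorescence polarization; ADP titration as control.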
Tau filament bind – tau filament binding; Potency, µM (titrated, usually from 57.1 µM); recombinant tau filaments, thioflavin S fluorescence, 15 h; filaments grown with octadecylsulfate alongside compound; hit rate 2% among 71,000; AID 596;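 further: actives lower thioflavin S fluorescence by blocking filaments or displacing dye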
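Recombinant tau protein (human, 1 uM final) plus 30 uM ODS in HEPES pH 7.4 with NaCl, DTT and thioflavine S. Compound present from the start; fluorescence at 510 nm after 15 h, 37 C.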
Hsp90 Hop PPI – changes Hsp90-Hop TPR2A binding signal, up or down; Potency, µM (highest dose often 57 µM); hit rate 0.44% among 71,000; AlphaScreen TPR2A-His6 binding biotin-Hsp90 C-terminal peptide; active means well fitted curve in either direction with a large enough effect; inconclusive means small, poorly fitted or top-dose-only effect, or another doubt
BRCT PPI red – disrupts BRCA1 BRCT binding to phosphoprotein, red fluorophore readout; hit rate 0.03% among 75,000; Potency, µM (series often up to 76.9 µM), hits mostly inhibitors; BRCT-phosphopeptide binding, red fluorescence polarization; AID 892
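Rhodamine-labelled pBACH1 10-mer (100 nM) bound to BRCT domain (100 nM) at pH 7.3; compounds incubated 12 min room temperature, polarization read. Free peptide defines full inhibition; unlabelled decapeptide titrated as control.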
Pol III holo inh – inhibitors of bacterial DNA polymerase III holoenzyme; reconstituted DNA polymerase III holoenzyme replication, biochemical; hit rate 0.25% among 71,000; Potency, µM (titrated, usually from 57.1 µM)
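Reconstituted *E. coli* holoenzyme (0.35 nM Pol III, 1 nM beta, 154 nM SSB, 2 nM primase) was preincubated with compound for 15 min at RT. Synthesis on 1.4 nM ssM13Gori ran 35 min, then was stopped with PicoGreen/EDTA and read as dsDNA fluorescence.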
BRCT PPI green – inhibitors of human BRCA1 BRCT-phosphoprotein interaction (green fluorophore); BRCA1 BRCT-phosphopeptide binding, green fluorescence polarization; Potency, µM (top dose mostly 76.9 µM), hits mostly inhibitors; hit rate 0.05% among 75,000
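Compounds were incubated for 12 min at room temperature with a complex of 100 nM fluorescein-tagged pBACH1 decapeptide and 250 nM His-tagged BRCT protein. Buffer was phosphate pH 7.3 with EDTA, DTT and Tween 20. Disruption of binding lowers the polarization signal.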
Large screens that a line does not name were inactive. An excerpt weighted towards active compounds, which were near 2.4% of everything screened. Unless noted, the call rests on the fitted dose curve; in most records, active means well fitted curve in the direction sought with a large enough effect; inconclusive means small, poorly fitted or top-dose-only effect, or another doubt; inactive means no such curve, though single readings can be large; an effect the other way counts as inactive or inconclusive.

O=C(CSc1nnc(C2COc3ccccc3O2)o1)NC1CCCCC1 (stereo unspecified)	none
O=C(N/N=C1/C[C@@H](O)[C@@H](O)[C@@H]2[C@H]3C(=O)N(c4ccc(F)cc4F)C(=O)[C@@H]3CC[C@@H]12)OCc1ccccc1	none (no result: TsaE inh, Tau filament bind, Hsp90 Hop PPI, Pol III holo inh)
Cc1nc(NCc2ccccc2)c2nc(-c3ccccc3)n(CC(C)(C)CN(C)C)c2n1	none
COc1ccc(NC(=O)c2c(OC)cccc2OC)c(OC)c1	Tau filament bind 15.8µM, Hsp90 Hop PPI inconclusive
Cc1noc(C)c1-c1ccc2ncnc(NCc3cccs3)c2c1	TsaE inh inconclusive
COc1ccc(C)cc1NC(=O)C1CCCN1S(=O)(=O)c1ccc2c(c1)CCC(=O)N2 (stereo unspecified)	Tau filament bind 25.1µM
C=CC(=O)OCCOCCOC(=O)C=C	none
O=C(OC1CCCCC1)c1ccc2c(c1)C1C=CCC1C(C(=O)O)N2 (stereo unspecified)	Tau filament bind 0.63µM, Hsp90 Hop PPI inconclusive, BRCT PPI red inconclusive, Pol III holo inh 20µM, BRCT PPI green inconclusive
CCOc1ccc(Cc2nccc3cc(OCC)c(OCC)cc23)cc1OCC	none
CN1CCN(C(=O)c2cnn3c(C(F)(F)F)cc(-c4ccc5c(c4)OCO5)nc23)CC1	none
CC(C)=CCC/C(C)=C/COc1c2ccoc2cc2oc(=O)ccc12	Tau filament bind inconclusive, Hsp90 Hop PPI inconclusive (no result: BRCT PPI red, BRCT PPI green)
CC(C)c1ccc2c(c1)CC[C@@H]1[C@@](C)(CN)CCC[C@@]21C	Tau filament bind 31.6µM (no result: BRCT PPI red, BRCT PPI green)
O=c1c(-c2ccccc2)nc2cnc(Nc3ccccc3)nc2n1Cc1cccs1	none
CCN1C(=O)/C(=c2\o/c(=C3\C=Cc4ccccc4N3CC)c(=O)n2CC)SC1=S	Tau filament bind inconclusive
OCC1OC([S-])[C@H](O)C(O)C1O.[Au+] (stereo partly specified)	BRCT PPI red 31.6µM (no result: TsaE inh, Tau filament bind, Hsp90 Hop PPI, Pol III holo inh)
O=C(O)C1CCC(CNc2c(NC3CCCCC3)c(=O)c2=O)CC1 (stereo unspecified)	none
COCCn1c(=O)c(-c2cc(F)cc(F)c2)nc2cnc(Oc3cccc(Cl)c3)nc21	Tau filament bind 13µM
CCc1nnc2n1N=C(c1ccc(-c3ccc(Cl)cc3Cl)o1)CS2	Tau filament bind 25.1µM
C[C@@H]1CC2(OC[C@]3(C)O[C@H]23)O[C@H]2C[C@@]3(C)[C@@H]4CC[C@H]5C(C)(C)C(O[C@@H]6OC[C@@H](O)[C@H](O)[C@H]6O)CC[C@@]56C[C@@]46CC[C@]3(C)[C@@H]12 (stereo partly specified)	none
COc1ccc(-n2nc3cc(C)c(N)c(Br)c3n2)cc1	Tau filament bind 20µM
COc1cc(OC)c2c(c1)OC(c1ccccc1)CC2=O (stereo unspecified)	none (no result: TsaE inh, Tau filament bind, Hsp90 Hop PPI, Pol III holo inh)
CCOc1ccc(C2c3c(oc4cc(C)c(C)cc4c3=O)C(=O)N2CCCN(C)C)cc1OC (stereo unspecified)	Tau filament bind 25µM
c1ccc(CNCCN2CCNCC2)nc1	Hsp90 Hop PPI 4µM
COC(=O)NC/C=C\c1nc(CCCO)co1	none (no result: TsaE inh, Tau filament bind, Hsp90 Hop PPI, Pol III holo inh)
COc1ccc(C2c3c(oc4ccccc4c3=O)C(=O)N2c2ccc(C)cn2)cc1OC (stereo unspecified)	Tau filament bind 6.3µM
C[C@@H]1C=CCC(=O)OC[C@H](C)C(=O)OC[C@H]2O[C@H]1C=C[C@H]2O	none (no result: TsaE inh, Tau filament bind, Hsp90 Hop PPI, Pol III holo inh)
CC(=O)C1=C(C)NC(SCC(=O)c2ccc(Cl)c(Cl)c2)=C(C#N)C1c1ccco1 (stereo unspecified)	Tau filament bind 1µM
CCNc1ncc2nc(-c3ccc(OC)cc3)c(=O)n(CCOC)c2n1	none
Nc1ccccc1NC1=CC(=O)CC(c2ccco2)C1 (stereo unspecified)	Tau filament bind 16µM
CC(C)(C)C(=O)/C=C(\N)c1ccccn1	Hsp90 Hop PPI inconclusive
COc1ccc(-n2cnnc2SCc2ncc(-c3ccccc3)o2)cc1	Pol III holo inh 5.01µM
CCN1CCN(C(=O)c2cnn3c(C(F)F)cc(-c4ccc(C)cc4)nc23)CC1	Tau filament bind 20µM
CC(=O)c1ccc(O)c(CN(C2CCCCC2)C2CCCCC2)c1O	none
COc1ccc(CCNC(=O)c2cc3c(=O)n4cccc(C)c4nc3n(Cc3ccncc3)c2=N)cc1	Tau filament bind 3.2µM
COCCn1c(=O)c(C)nc2cnc(Oc3cccc(Cl)c3)nc21	none
